Only a selection was taken, and hits are over-represented in it overall.
KDM5B inhibitor – blocks human KDM5B histone demethylase activity; Potency, µM (doses to about 57.7 µM), hits mostly inhibitors; 2.6% of 220,000 active; AID 1347165; KDM5B demethylase, FDH-coupled NADH fluorescence (FDH is formaldehyde dehydrogenase); active = well fitted inhibition curve with a large enough effect; note: 0% is about no effect; nearly all actives have a fitted effect of over 70% in size
Target sequence (Q9UGL1 whole entry, looked up): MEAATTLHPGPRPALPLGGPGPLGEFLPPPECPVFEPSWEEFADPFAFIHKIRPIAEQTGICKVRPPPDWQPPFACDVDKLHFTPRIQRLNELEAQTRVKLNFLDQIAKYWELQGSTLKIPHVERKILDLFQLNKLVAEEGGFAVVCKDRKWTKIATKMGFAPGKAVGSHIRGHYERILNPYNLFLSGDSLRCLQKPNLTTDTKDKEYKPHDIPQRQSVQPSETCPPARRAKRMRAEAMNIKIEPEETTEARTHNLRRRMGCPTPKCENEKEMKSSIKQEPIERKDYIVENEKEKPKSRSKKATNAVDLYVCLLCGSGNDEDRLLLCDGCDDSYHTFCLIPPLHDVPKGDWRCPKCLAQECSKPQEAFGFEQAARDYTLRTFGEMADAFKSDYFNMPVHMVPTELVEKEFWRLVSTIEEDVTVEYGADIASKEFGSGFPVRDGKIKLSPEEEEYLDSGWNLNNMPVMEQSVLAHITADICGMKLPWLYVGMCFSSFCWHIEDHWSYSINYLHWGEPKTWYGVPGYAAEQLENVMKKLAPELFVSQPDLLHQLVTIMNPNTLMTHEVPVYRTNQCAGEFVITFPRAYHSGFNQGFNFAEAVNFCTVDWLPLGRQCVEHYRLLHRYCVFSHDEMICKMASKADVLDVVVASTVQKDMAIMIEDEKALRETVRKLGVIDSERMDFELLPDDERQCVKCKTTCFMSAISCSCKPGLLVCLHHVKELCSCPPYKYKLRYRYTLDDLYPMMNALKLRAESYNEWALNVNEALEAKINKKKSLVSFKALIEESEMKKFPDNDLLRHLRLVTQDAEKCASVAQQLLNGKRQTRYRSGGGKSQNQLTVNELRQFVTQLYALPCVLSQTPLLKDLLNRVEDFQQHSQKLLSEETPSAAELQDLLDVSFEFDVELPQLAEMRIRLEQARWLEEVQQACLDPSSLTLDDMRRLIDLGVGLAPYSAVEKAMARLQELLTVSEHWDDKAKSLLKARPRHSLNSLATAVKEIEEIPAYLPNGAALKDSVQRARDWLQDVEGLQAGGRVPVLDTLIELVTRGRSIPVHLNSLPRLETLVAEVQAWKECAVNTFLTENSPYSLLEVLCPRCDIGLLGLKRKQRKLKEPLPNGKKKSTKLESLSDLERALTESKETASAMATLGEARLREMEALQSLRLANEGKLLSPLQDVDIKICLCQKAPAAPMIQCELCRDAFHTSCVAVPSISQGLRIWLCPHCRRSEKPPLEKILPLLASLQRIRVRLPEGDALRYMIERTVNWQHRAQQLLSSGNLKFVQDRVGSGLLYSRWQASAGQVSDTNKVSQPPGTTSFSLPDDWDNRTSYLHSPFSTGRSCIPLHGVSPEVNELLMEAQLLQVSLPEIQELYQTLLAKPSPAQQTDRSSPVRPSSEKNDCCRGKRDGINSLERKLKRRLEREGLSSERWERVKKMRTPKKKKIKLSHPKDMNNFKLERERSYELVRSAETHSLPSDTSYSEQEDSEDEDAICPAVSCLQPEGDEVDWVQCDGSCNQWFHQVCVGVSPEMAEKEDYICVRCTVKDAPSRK
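Compound dilutions met 200 nM (final) KDM5BΔAP for 10 min at room temperature before substrate addition. The substrate mix held 12.5 µM H3K4me3 with cofactors 25 µM α-ketoglutarate and 50 µM Fe²⁺. NADH signal gain over 30 min defined activity.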
An asterisk follows results filed as active; i = inactive; ! = not confirmed by another sample. Potency is the fitted concentration of half-maximal effect.

SMILES	KDM5B inhibitor
Cc1ccccc1-c1ccc2c(n1)CN(Cc1ccccc1)C(=O)CO2	i
CCc1nc2n(n1)C1(CCCCC1)[C@@H]1CCCC[C@@H]1N2C(=O)COC	i
CC(C)Cc1noc(CN(C)C(=O)CC2C(=O)NCCN2CC(C)C)n1 (stereo not given)	i
COc1ccc(-c2nc3ncccc3[nH]2)cc1	32µM*!
CN(C)CCNC(=O)C1(C)CN(Cc2ccccc2)Cc2ccc(Nc3ccccc3)nc21 (stereo not given)	i
Cc1nc(NCCN2CCOC2=O)c2sccc2n1	i
O=C(Nc1ccc2c(c1)OCCCO2)c1ccccc1SCc1cccs1	i
CNc1nccnc1-c1ccccc1S(=O)(=O)NC(C)(C)C	28µM*
COc1ccc(-c2nc(C3CC(=O)N(c4ccc(C)cc4)C3)no2)cc1 (stereo not given)	i
Cc1ccc(C(=O)N2CCc3nc(OCC4CC4)ccc3C2)cn1	i
CCC(=O)N(C1CCOCC1)C1CCN(Cc2cccc(Cl)c2)CC1	i
Cc1cc2nc3n(c(=O)c2n1CC(=O)Nc1ccc(F)c(F)c1)CCC3	i
Cc1cccc(C(C)C)c1NC(=O)CSc1ccccc1Cl	i
Cc1ccc(CN2CC[C@H]3C(=O)NCCCCCN(Cc4cccnc4)[C@@H]3C2)o1	i
CC(=O)Nc1cccc(-c2cnc3n[nH]c(-c4ccc(F)cc4C)c3n2)c1	35µM*
CCCCCCCCOc1ccc(/C=C(/C#N)c2nc3ccccc3[nH]2)cc1	i
Cc1ccc(C(=O)N2CC(c3nnc(C(C)C)o3)C3(CCOCC3)C2)cc1 (stereo not given)	i
N=C(N)c1cc(I)cc([N+](=O)[O-])c1	i
COC(=O)c1cc(COC(=O)C2COc3ccccc3O2)oc1C (stereo not given)	i
O=C(Cn1nc2c(-c3nc(-c4cccc(F)c4)no3)cccn2c1=O)NCc1ccc(F)cc1	i
O=C(CSc1nccn2nc(-c3cccc4ccccc34)cc12)NCc1ccco1	i
CC1(C)CC(=O)C2=C(C1)OC(N)=C(C#N)C2c1cccc(Oc2ccccc2)c1 (stereo not given)	i
COc1ccccc1NC(=O)/C(C#N)=C/c1coc2ccc(Cl)cc2c1=O	i
COc1ccc(-c2ccc3c(n2)CN(Cc2csc(C)n2)C(=O)CO3)cc1F	35µM*
COc1ccc(CCc2nc3nccc(-c4ccsc4)n3n2)cc1	i
SMILES	KDM5B inhibitor
CCn1cnc2c1c(=O)n(CC(=O)Nc1ccc(OC)c(OC)c1)c(=O)n2Cc1ccccc1	i
COC[C@@H]1CN(C(=O)c2ccc3ccccc3n2)C[C@H]1c1nc(C)no1	i
Cc1cccc(OCC(=O)N2CCC3(CC2)CN(c2ccncn2)CC3CO)c1 (stereo not given)	i
O=C(Cc1cccc(F)c1)N1CCC2(CC1)CN(c1ncccn1)CC2CO (stereo not given)	22µM*
Cc1ccc(-c2ccc3nnc(CNC(=O)c4ccn[nH]4)n3n2)cc1	28µM*
CCC(CNC(=O)c1ccc2c(c1)NC(=O)CS2)c1ccccc1 (stereo not given)	i
FC(F)(F)c1ccccc1/C=N/NC(=S)NCc1ccccc1	i
COc1ccc(C2Cn3nnc(-c4noc(COc5ccccc5)n4)c3CO2)cc1 (stereo not given)	i
CCc1cccc(C)c1NC(=O)c1ccc(S(=O)(=O)N(C)c2ccccc2OC)cc1	i
Cc1ccc2cc(COC(=O)c3ccco3)c(=O)[nH]c2c1	i
CC(C)(C)c1nc2cc(NC(=O)Cc3ccc([N+](=O)[O-])cc3)ccc2o1	i
O=C(COc1ccc([N+](=O)[O-])cc1)Nc1ccc2oc(-c3ccc4ccccc4c3)nc2c1	i
COc1ccc(C(C)NC(=O)c2cc3n(n2)CC(c2ccc(Cl)cc2)OC3)cc1OC (stereo not given)	i
COCCNc1nccc(C2(c3ccccc3Cl)CCNCC2)n1	22µM*
Cc1cccc(CN2CCNc3cnc(-c4ccccc4)cc3C2)c1	35µM*
O=C(Cn1nc(Cc2ccncc2)c2ccccc2c1=O)Nc1cc(F)ccc1F	i
Cc1cc(C(F)F)nn1Cc1nc2c3c4c(sc3ncn2n1)CC(C(C)(C)C)CC4 (stereo not given)	i
COCCN1Cc2ccc(Nc3ccc(OC)cc3)nc2C(C)(C(=O)NCC2CC2)C1 (stereo not given)	i
CSC(NS(=O)(=O)c1cccs1)=C(c1nc2ccccc2s1)c1nc2ccccc2s1	i
Cc1cccc(CN2CCCC3(CCN(c4cc(C)c5ccccc5n4)C3)C2=O)c1 (stereo not given)	28µM*
O=C(NCc1ccnc2[nH]ccc12)c1ccccc1Cl	35µM*
COCCN1CC(CO)C2(CCN(Cc3sccc3C)CC2)C1 (stereo not given)	i
O=C(C1CCC1)N1CCC2(CC1)NCCc1c2[nH]c2ccccc12	i
Nc1nc2c(s1)C(c1cccc(OCc3ccccc3F)c1)CC(=O)N2 (stereo not given)	i
CC1CCN(C(CNCC(O)COc2ccccc2)c2cccs2)CC1 (stereo not given)	i
SMILES	KDM5B inhibitor
CCC(C)NC(=O)Nc1c(NC)c2ccccc2oc1=O (stereo not given)	i
COc1cc(OC)cc(C(=O)N2CCN(C(=O)COc3ccc(C)cc3)CC2)c1	i
Cc1cc(CNC(=O)Cc2ccc(-n3cnnn3)cc2)c2[nH]c(C)c(C)c2c1	i
COc1cc(NC(=O)C(=O)NC(C)C)ccc1N1CCCCS1(=O)=O	i
COc1cc(-c2cnc3n[nH]c(-c4ccccc4)c3n2)ccn1	8.9µM*
Cc1ccc(C)c(/C=C/C(=O)c2ccc(O)cc2)c1	i
O=C(N[C@H]1CCN2C(=O)N(c3ccccc3)C(=O)[C@@H]2C1)c1cccnc1	i
CC(C)NC(=O)c1nc(-c2ccc(COc3ccc4c(c3)OCO4)cc2)no1	i
Cc1nc2ccccc2nc1SC(C)C(=O)N(C)C (stereo not given)	i
O=C(O)C1CCc2nnc(C3CCCN(C(=O)c4ccc5c(c4)OC(F)(F)O5)C3)n21 (stereo not given)	i
Cc1c(CN2CCCC(C(=O)Nc3cccc(-c4cc5ccccc5[nH]4)c3)C2)cnn1C (stereo not given)	28µM*
COc1ccccc1CNC(=O)CCC1CCN(S(=O)(=O)c2ccccc2)CC1	i
Cc1ccc(C(=O)NCC(=O)NCCN2CCc3ccccc3C2)cc1	i
CCc1nc(CN2CCOc3c(O)cc(-c4nc(C)cnc4C)cc3C2)no1	i
COc1cccc(C(CNC(=O)c2ccc(S(=O)(=O)Nc3ccc(C)cc3)cc2)N(C)C)c1 (stereo not given)	i

Source: PubChem BioAssay (National Center for Advancing Translational Sciences (NCATS))
